Measurements from PubChem BioAssay (NCATS).
Results filed as inconclusive are left out. Calls of active or inactive are those of the source. Calls come from the whole dose curve; tested in HEK293 reporter line.

assay: qHTS for Inhibitors of the Functional Ribonucleoprotein Complex (vRNP) of Lymphocytic Choriomeningitis Arenaviruses (LCMV): Viability assay - alamar blue signal for LCMV Primary Screen (AID 1347085); settings: alamar blue viability counter-screen, LCMV vRNP screen cells; series mostly up to 57.5 µM; activity change, negative = lower viability: at the top concentration; note: nearly all actives have a fitted effect of over 80% in size
% is set by controls: 0 for no effect and ±100 for the full control effect; potency is the fitted concentration of half-maximal effect.

Structure (SMILES) | activity change, negative = lower viability | Potency
C[C@@H]1OC(O[C@H]2[C@H](Oc3cc(O)c4c(=O)c(O)c(-c5ccc(O)cc5)oc4c3)O[C@H](CO)[C@@H](O)[C@@H]2O)[C@H](O)[C@H](O)[C@H]1O (stereo not given in full) | 37.8% [at 24.7 µM] (inactive) | –
COc1ccc([C@@H](OC)[C@@]2(Cc3ccc(O)cc3)N=C(N)N(C)C2=O)cc1 | 0.8% (inactive) | –
O=C(/C=C/c1ccccc1)OCCc1ccccc1 | 11.8% [at 115 µM] (inactive) | –
COc1cc(C2c3cc4c(c(O)c3CC3COC(=O)C32)OCO4)cc(OC)c1O (stereo not given) | -104% (inactive) | –
O=C(O)/C=C/c1ccc2c(c1)OCO2 | -4.98% (inactive) | –
CC(C)(C)[N+]([O-])=Cc1ccc(S(=O)(=O)O)cc1S(=O)(=O)O | -17.6% (inactive) | –
Cn1c(=O)c(-c2ccccc2)c(O)c2ccccc21 | -2.43% (inactive) | –
COc1ccc(/C=C/C(=O)O)cc1 | -6.64% (inactive) | –
CC(=O)N1CCN(c2ccc(OCc3nn(C)c(C)c3-c3cccc4c(CCCOc5cc(C)c(Cl)c(C)c5)c(C(=O)O)n(Cc5cccnc5)c34)cc2)CC1 | 10.3% (inactive) | –
C=C(C)[C@@H]1CCC2=CCC[C@@H](C)[C@]2(C)C1 | 10.5% [at 115 µM] (inactive) | –
N[C@@H](CCCCNC(=O)CCCC[C@@H]1SC[C@H]2NC(=O)N[C@H]12)C(=O)O | 11.1% (inactive) | –
CC1(C)CC(=O)CC(C)(C)N1 | 8.04% [at 115 µM] (inactive) | –
C=CC(C)(CCC=C(C)C)OC(=O)CC (stereo not given) | 5.37% [at 115 µM] (inactive) | –
COC(=O)C1(Cc2ccc(O)c(CC3OC3(C)C)c2)OC(=O)C(O)=C1c1ccc(O)cc1 (stereo not given) | 13% (inactive) | –
OC[C@H]1O[C@@H]2O[C@H]3[C@H](O)[C@@H](O)[C@@H](O[C@H]4[C@H](O)[C@@H](O)[C@@H](O[C@H]5[C@H](O)[C@@H](O)[C@@H](O[C@H]6[C@H](O)[C@@H](O)[C@@H](O[C@H]7[C@H](O)[C@@H](O)[C@@H](O[C@H]8[C@H](O)[C@@H](O)[C@@H](O[C@H]9[C@H](O)[C@@H](O)[C@@H](O[C@H]1[C@H](O)[C@H]2O)O[C@@H]9CO)O[C@@H]8CO)O[C@@H]7CO)O[C@@H]6CO)O[C@@H]5CO)O[C@@H]4CO)O[C@@H]3CO | 12.6% (inactive) | –
CCC(C)c1nccnc1OC (stereo not given) | -1.58% [at 115 µM] (inactive) | –
CC(C)NC[C@@H](C(=O)N1CCN(c2ncnc3c2[C@H](C)C[C@H]3O)CC1)c1ccc(Cl)cc1 | – | 485 nM (active)
CC(=O)O[C@]1(C(C)=O)CC[C@@H]2[C@@H]3C[C@H](C)C4=CC(=O)CC[C@]4(C)[C@H]3CC[C@@]21C | -6.48% (inactive) | –
COc1cc(C(=O)O[C@H]2C/C(C)=C/CC/C(C)=C/[C@@H](O)C2C(C)C)ccc1O (stereo not given in full) | 11.5% (inactive) | –
CC(C)=CCOc1ccc2ccc(=O)oc2c1 | 3.36% (inactive) | –

Structure (SMILES) | activity change, negative = lower viability | Potency
CC12CCC(=O)C=C1CCC1C2CCC2(C)C(C(=O)CO)CC(O)C12 (stereo not given) | 1.34% (inactive) | –
OC/C=C/c1ccccc1 | 11.9% [at 115 µM] (inactive) | –
CC(=O)c1ccccc1O | 12.5% [at 115 µM] (inactive) | –
COc1c2ccoc2nc2c(OC)c(O[C@@H]3O[C@H](C)[C@@H](O)[C@@H](O)[C@H]3O)ccc12 | -11.4% (inactive) | –
COc1ccc2ccc(=O)oc2c1CC(=O)C(C)C | 18.7% (inactive) | –
CC(C)(O)Cc1ccccc1 | 2.91% [at 115 µM] (inactive) | –
CC[C@H]1O[C@]2(CC[C@@H]1C)C[C@@H]1C[C@@H](C/C=C(\C)C[C@@H](C)/C=C/C=C3\CO[C@@H]4[C@H](O)C(C)=C[C@@H](C(=O)O1)[C@]34O)O2 | -7.52% (inactive) | –
CC/C=C\CCOC(=O)CCCCC | 6.18% [at 115 µM] (inactive) | –
C[C@H]1O[C@H](O[C@H]2[C@H](O)[C@@H](O)[C@@H](O[C@H]3[C@H](O)[C@@H](O)C(O)O[C@H]3CO)O[C@H]2CO)[C@H](O)[C@@H](O)[C@H]1N[C@H]1C=C(CO)[C@@H](O)[C@H](O)[C@@H]1O (stereo not given in full) | 12.6% (inactive) | –
CC(C)CN(C[C@H](O)[C@H](Cc1ccccc1)NC(=O)O[C@H]1CCOC1)S(=O)(=O)c1ccc(N)cc1 | 10.9% (inactive) | –
NC(=O)c1ncn([C@@H]2O[C@H](CO)[C@@H](O)[C@@H]2O)c1N | -2.72% (inactive) | –
CC(Cc1c[nH]c2ccccc12)C(=O)O (stereo not given) | 4.93% (inactive) | –
CC(C)=CCC/C(C)=C/C(=O)O | 21.8% [at 115 µM] (inactive) | –
CCCc1ccc(OC)cc1 | 2.53% [at 115 µM] (inactive) | –
CCCCCCC(CO)CCCC (stereo not given) | 0.579% [at 115 µM] (inactive) | –
CCCCCCCCCCCCC(=O)CCCCC(=O)O | 5.64% (inactive) | –
COc1ccc(CO)cc1 | 7.43% [at 115 µM] (inactive) | –
C=C1CC23C[C@H]4[C@@H]5[C@@]6(C)C[C@H](OC(=O)c7ccccc7)[C@@H](OC(C)=O)[C@]57[C@@H]2[C@@H](OC(C)=O)[C@H]1[C@@H](O)[C@H]3[C@H]7N4C6 | 16.8% [at 24.7 µM] (inactive) | –
O=C(O)C=C(Br)Br | 0.283% (inactive) | –
O=C1CCCCCCCCCCCCCCO1 | 25.4% [at 115 µM] (inactive) | –
